Laboratory results: PubChem BioAssay (NCATS)
Inconclusive results are not listed. Active and inactive are the calls of the source. Unless noted, the call rests on the fitted dose curve; in most records, active means well fitted curve in the direction sought with a large enough effect; inconclusive means small, poorly fitted or top-dose-only effect, or another doubt; inactive means no such curve, though single readings can be large; an effect the other way counts as inactive or inconclusive.

Experiments:
[1] = NS1 protein of Zika virus - qHTS assay to identify small molecule inhibitors in human HEK 293 cells (AID 1347053); further: nearly all actives have a fitted effect of over 55% in size; further: potency means the concentration at half of the fitted maximal effect
Summary of the method: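 TR-FRET signal from two anti-ZIKV NS1 antibodies quantified NS1 in HEK 293 cells 24 h after MR766 infection at MOI = 0.5; compounds were added 1 h before virus. Uninfected cells and infected cells defined the NS1 normalization range.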

[2] = target: T1, Tyrosine-protein phosphatase non-receptor type substrate 1 (Homo sapiens) + Leukocyte surface antigen CD47 (Homo sapiens) (UniProt P78324+Q08722); experiment: CD47-SIRPalpha protein protein interaction - LANCE assay qHTS validation (AID 1347057; active means well fitted curve in the direction sought with a large enough effect in the signal ratio, with a control signal flat, not every such curve was filed as active; the % refers to the signal ratio; further: 0% is about no effect)
Summary of the method: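 Inhibition of soluble CD47/SIRPalpha ectodomain association by titrated compounds, measured as 665/615 nm time-resolved FRET ratio after sequential 30 min room-temperature incubations.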

[3] = target: T1, Tyrosine-protein phosphatase non-receptor type substrate 1 (Homo sapiens) + Leukocyte surface antigen CD47 (Homo sapiens); experiment: CD47-SIRPalpha protein protein interaction - HTRF assay qHTS validation (AID 1347058; active means well fitted curve in the direction sought with a large enough effect in the signal ratio, not every such curve was filed as active; the % refers to the signal ratio; further: 0% is about no effect)
Summary of the method: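 Soluble extracellular domains (6His-CD47, Avi-tag-biotinylated SIRPalpha) in PBS pH 7.4 with 0.05% IGEPAL CA-630. Compounds were preincubated 30 min at RT with CD47 and anti-His-Eu, then SIRPalpha and SAV-XL665 were added. TR-FRET 665/615 ratio.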

[4] = target: T1, Tyrosine-protein phosphatase non-receptor type substrate 1 (Homo sapiens) + Leukocyte surface antigen CD47 (Homo sapiens); experiment: CD47-SIRPalpha protein protein interaction - Alpha assay qHTS validation (AID 1347059);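 further: bead proximity luminescence from CD47 binding SIRPalpha after compound preincubation with SIRPalpha; on the % scale 0 is the no-effect control and ±100 the full control effect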
Summary of the method: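 AlphaScreen signal between CD47-His (12.5 nM) and biotin-SIRPalpha (25 nM) soluble extracellular domains, bead-captured via Ni-NTA and streptavidin. Compounds, in 7-point titrations, met SIRPalpha 30 min before CD47; PBS pH 7.4 with 0.05% IGEPAL.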

[5] = target: Parathyroid hormone/parathyroid hormone-related peptide receptor (Homo sapiens) (UniProt Q03431); experiment: qHTS for PTHR1 Agonists: Optimization Screen against the NCGC LOPAC library (AID 1347079);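 further: GloSensor cAMP luminescence in HEK-293 GP2 cells expressing human PTHR1 with IBMX; 0% is about no effect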
Summary of the method: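 HEK-293 GP2 cells, PTHR1 + GloSensor cAMP; 3000 cells/well, o/n. Luciferin + IBMX 0.5mM each (stock), 1 hr 37C. Cpd titration, 1 hr 37C. Lum after 15 min RT. Ctrl M-PTH(1-15) top 10uM.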

[6] = target: N-terminal Xaa-Pro-Lys N-methyltransferase 1 (Homo sapiens) (UniProt Q9BV86); experiment: qHTS Assay for Inhibitors of N-terminal methyltransferase 1 (NTMT1): LOPAC validation of the NTMT1 SAHH-coupled ThioGlo3 Assay (AID 1347143);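 further: SAH from peptide methylation measured as thiol fluorescence via SAHH coupling and ThioGlo3; nearly all actives have a fitted effect of over 70% in size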; further: potency means the concentration at half of the fitted maximal effect
Summary of the method: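 NTMT1 125nM + cpds (various conc.), 1 min RT; add SAM 100uM/SAHH 10uM/ThioGlo3 15uM (addition mix). SAHH-coupled thiol detection, Ex340/Em450, t0 and 30 min RT; signal normalized to background. LOPAC 1280-cpd pilot.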

[7] = tested on: Zika virus NS2B-NS3 protease (unlinked); experiment: Optimization of GU AMC qHTS for Zika virus inhibitors: Unlinked NS2B-NS3 protease assay (AID 1347151); further: nearly all actives have a fitted effect of over 80% in size; further: potency means the concentration at half of the fitted maximal effect
Summary of the method: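 Fluorescence read-out (340 nm ex / 450 nm em) of AMC peptide cleavage, taken immediately and after 15 min at room temperature (~20% conversion). Enzyme was the unlinked NS2B–NS3 complex at 25 nM in Tris pH 8.0 buffer.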

[8] = tested on: Zika virus NS2B-NS3 protease; experiment: Primary screen GU AMC qHTS for Zika virus inhibitors (AID 1347154);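 further: 0% = no-inhibitor control and -100% = no-enzyme control; nearly all actives have a fitted effect of over 70% in size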
Summary of the method: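 Fluorogenic AMC-substrate cleavage by noncovalent NS2B-NS3 protease complex (25 nM, pH 8.0 Tris buffer with Tween 20) followed for 15 minutes at room temperature (~20% conversion). Percent inhibition from ex340/em450 signal change, fitted by 4-parameter Hill equation.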

[9] = target: Lysine-specific demethylase 5B (Homo sapiens) (UniProt Q9UGL1); experiment: Optimization screen for KDM5B Histone Demethylases FDH coupled qHTS against the LOPAC library (AID 1347166); details: KDM5B demethylation, FDH-coupled NADH fluorescence (FDH is formaldehyde dehydrogenase); at 57.5 µM (top of the series); further: 0% is about no effect
Summary of the method: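 KDM5BDeltaAP (200nM final) in 50mM HEPES pH 7.5, 0.01% Tween-20 was preincubated with compound for 10 min at room temperature. A substrate mix of 12.5uM H3K4Me3, 25uM a-ketoglutarate, ascorbate, Fe2+, NAD+ and formaldehyde dehydrogenase was then added. NADH fluorescence (340/450 nm) was read initially and after 30 min.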

T1 sequence (P78324 whole entry, looked up, the tested form may be a part): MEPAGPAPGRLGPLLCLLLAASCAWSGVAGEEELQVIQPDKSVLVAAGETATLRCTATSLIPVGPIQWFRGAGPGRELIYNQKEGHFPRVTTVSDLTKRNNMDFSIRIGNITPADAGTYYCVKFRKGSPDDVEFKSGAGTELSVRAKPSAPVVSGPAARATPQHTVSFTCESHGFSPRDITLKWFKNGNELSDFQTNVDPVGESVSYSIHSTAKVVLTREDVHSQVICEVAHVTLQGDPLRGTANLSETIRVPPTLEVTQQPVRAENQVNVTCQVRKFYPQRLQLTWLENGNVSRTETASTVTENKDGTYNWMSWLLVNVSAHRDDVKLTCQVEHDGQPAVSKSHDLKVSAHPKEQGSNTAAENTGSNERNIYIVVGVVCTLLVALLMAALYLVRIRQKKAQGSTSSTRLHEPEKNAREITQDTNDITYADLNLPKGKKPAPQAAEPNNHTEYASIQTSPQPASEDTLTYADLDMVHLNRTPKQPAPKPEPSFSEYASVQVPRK
T1 sequence (Q08722 whole entry, looked up, the tested form may be a part): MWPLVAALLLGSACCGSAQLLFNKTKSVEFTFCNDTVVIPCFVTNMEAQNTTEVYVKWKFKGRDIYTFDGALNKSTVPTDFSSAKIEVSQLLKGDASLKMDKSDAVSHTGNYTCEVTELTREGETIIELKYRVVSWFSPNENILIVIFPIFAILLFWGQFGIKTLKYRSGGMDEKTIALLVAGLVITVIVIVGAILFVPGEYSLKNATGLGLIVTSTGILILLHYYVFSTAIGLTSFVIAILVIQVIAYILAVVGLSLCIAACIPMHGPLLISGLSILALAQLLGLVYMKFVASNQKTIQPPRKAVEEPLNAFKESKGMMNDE
Parathyroid hormone/parathyroid hormone-related peptide receptor (Homo sapiens), sequence (Q03431 whole entry, looked up): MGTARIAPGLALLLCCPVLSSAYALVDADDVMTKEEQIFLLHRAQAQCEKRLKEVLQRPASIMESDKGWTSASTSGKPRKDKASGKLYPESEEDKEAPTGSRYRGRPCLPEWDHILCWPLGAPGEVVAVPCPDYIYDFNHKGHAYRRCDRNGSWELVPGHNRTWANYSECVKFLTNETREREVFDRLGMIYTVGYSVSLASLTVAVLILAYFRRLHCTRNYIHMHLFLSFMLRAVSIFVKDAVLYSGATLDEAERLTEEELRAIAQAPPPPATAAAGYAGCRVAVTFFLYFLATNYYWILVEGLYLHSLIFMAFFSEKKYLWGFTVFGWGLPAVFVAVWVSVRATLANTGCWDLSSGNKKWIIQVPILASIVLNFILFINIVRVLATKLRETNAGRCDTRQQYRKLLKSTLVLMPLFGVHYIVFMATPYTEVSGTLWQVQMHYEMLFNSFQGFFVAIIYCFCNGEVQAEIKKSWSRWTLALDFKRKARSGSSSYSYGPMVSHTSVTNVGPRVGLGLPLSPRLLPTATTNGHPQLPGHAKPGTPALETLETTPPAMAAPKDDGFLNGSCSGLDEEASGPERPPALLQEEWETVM
N-terminal Xaa-Pro-Lys N-methyltransferase 1 (Homo sapiens), sequence (Q9BV86 whole entry, looked up): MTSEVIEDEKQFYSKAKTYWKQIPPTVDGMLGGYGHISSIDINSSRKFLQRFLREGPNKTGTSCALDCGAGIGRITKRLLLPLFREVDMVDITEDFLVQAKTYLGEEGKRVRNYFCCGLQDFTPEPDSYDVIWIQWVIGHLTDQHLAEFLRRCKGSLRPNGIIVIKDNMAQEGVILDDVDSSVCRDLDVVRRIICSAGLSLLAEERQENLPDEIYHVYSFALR
Lysine-specific demethylase 5B (Homo sapiens), sequence (Q9UGL1 whole entry, looked up): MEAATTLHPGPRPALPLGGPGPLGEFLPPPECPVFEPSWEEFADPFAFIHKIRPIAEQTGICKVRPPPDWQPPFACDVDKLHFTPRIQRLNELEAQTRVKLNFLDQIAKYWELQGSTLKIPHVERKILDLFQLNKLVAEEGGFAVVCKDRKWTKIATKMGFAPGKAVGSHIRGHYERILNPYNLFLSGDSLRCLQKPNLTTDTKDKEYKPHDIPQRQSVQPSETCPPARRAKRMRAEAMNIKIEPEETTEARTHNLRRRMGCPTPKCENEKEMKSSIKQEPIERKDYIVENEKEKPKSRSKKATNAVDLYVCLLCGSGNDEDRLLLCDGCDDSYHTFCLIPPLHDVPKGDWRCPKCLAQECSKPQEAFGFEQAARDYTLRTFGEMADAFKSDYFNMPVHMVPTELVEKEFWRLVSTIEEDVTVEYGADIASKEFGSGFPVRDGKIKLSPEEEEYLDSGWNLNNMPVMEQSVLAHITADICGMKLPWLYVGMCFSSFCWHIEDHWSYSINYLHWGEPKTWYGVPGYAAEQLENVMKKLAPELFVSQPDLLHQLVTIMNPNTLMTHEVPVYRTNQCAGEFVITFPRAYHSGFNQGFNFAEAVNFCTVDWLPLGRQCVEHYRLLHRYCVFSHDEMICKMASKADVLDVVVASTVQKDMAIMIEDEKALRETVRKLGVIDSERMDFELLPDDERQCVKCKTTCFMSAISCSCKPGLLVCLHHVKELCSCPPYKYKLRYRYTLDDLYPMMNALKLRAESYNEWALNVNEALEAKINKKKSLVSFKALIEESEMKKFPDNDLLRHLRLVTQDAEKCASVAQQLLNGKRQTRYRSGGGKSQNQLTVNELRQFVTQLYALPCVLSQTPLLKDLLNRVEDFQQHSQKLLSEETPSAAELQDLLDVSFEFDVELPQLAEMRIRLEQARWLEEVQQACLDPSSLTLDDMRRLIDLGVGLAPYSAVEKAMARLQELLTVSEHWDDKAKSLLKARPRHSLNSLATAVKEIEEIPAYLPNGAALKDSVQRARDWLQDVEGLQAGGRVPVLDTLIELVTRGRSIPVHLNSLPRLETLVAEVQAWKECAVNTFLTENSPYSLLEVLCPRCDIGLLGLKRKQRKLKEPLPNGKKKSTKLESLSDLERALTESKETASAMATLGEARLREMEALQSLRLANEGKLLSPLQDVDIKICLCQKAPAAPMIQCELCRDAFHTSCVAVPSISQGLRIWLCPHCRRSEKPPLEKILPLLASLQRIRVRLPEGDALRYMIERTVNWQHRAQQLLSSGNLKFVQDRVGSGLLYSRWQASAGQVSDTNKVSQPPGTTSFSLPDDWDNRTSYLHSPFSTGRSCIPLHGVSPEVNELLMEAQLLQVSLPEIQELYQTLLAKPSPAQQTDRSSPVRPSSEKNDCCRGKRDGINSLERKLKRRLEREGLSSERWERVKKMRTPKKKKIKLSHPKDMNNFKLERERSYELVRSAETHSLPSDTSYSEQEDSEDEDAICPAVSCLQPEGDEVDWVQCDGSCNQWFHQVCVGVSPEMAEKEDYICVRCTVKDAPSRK

N[C@H]1CONC1=O
inactive: Potency [1] | Potency [2] | outcome [3] | Potency [4] | Potency [5] | Potency [6]

OCC1NCC(O)C(O)C1O (centres undefined)
inactive: Potency [1] | Potency [2] | outcome [3] | Potency [4] | Potency [5] | Potency [6] | Potency [7]

[N-]=[N+]=Nc1ccc(C(=O)CSC[C@H](NC(=O)CC[C@H](N)C(=O)O)C(=O)NCC(=O)O)cc1
inactive: Potency [1] | Potency [2] | outcome [3] | Potency [4] | Potency [5] | Potency [6]

O=C(O)/C=C/c1ccc(O)c(O)c1
inactive: Potency [1] | Potency [2] | outcome [3] | Potency [4] | Potency [5] | Potency [7]
active: Potency [6] 44.7 µM

Nc1nc2[nH]c(=O)cnc2c(=O)[nH]1
inactive: Potency [1] | Potency [2] | outcome [3] | Potency [4] | Potency [5]
active: Potency [6] 56.2 µM | Potency [7] 13.4 µM

CN1CCC2(CCN3CCc4c(oc5ccccc45)C3C2)N(C)C1=O (centres undefined)
inactive: Potency [1] | Potency [2] | outcome [3] | Potency [4] | Potency [5]

Oc1cc2c(cc1O)C(c1ccccc1)CNCC2 (centres undefined)
inactive: Potency [1] | Potency [2] | outcome [3] | Potency [4] | Potency [5] | Potency [7] | Potency [8]
active: Potency [6] 44.7 µM

CC1CCN=C(N)S1 (centres undefined)
inactive: Potency [1] | Potency [2] | outcome [3] | Potency [4] | Potency [5] | Potency [6] | Potency [7]

O=C(O)C1CCNCC1
inactive: Potency [1] | Potency [2] | outcome [3] | Potency [4] | Potency [5] | Potency [6]

O=C(O)C1=CCCN(CCON=C(c2ccccc2)c2ccccc2)C1
inactive: Potency [1] | Potency [2] | outcome [3] | Potency [4] | Potency [5] | Potency [6] | Potency [7] | Potency [8] | activity, negative = inhibition [9] 1.04%

COC(=O)[C@H](NC(=O)c1cc(-c2ccccc2)nc2ccccc12)c1ccccc1
active: Potency [6] 56.2 µM | Potency [7] 23.8 µM
inactive: Potency [1] | Potency [2] | outcome [3] | Potency [4] | Potency [5] | Potency [8]

N[C@H](C(=O)O)c1cc(O)cc(O)c1
inactive: Potency [1] | Potency [2] | outcome [3] | Potency [4] | Potency [5] | Potency [6] | Potency [7] | Potency [8] | activity, negative = inhibition [9] -24%

COC(=O)C(N)Cc1ccc(Cl)cc1 (centres undefined)
inactive: Potency [1] | Potency [2] | outcome [3] | Potency [4] | Potency [5] | Potency [6] | Potency [7] | activity, negative = inhibition [9] -3.16%

NCCC1CCCC(CCN)N1 (centres undefined)
inactive: Potency [1] | Potency [2] | outcome [3] | Potency [4] | Potency [5] | Potency [6] | Potency [7] | activity, negative = inhibition [9] -5.63%

S=C(S)N1CCCC1
inactive: Potency [2] | outcome [3] | Potency [4] | Potency [5] | Potency [7] | Potency [8]
active: Potency [1] 7.94 µM | Potency [6] 20 µM
